Drawing on PubChem BioAssay (EPA / NIEHS), this text covers outcome and AC50 for 26 molecules.

Molecules are shown by their SMILES. Calls of active or inactive are those of the source. The calls were made as follows: active = hit-call score of the fitted dose curve at least 0.9, where 1 is the maximum; inactive = score below 0.9.

Read-out in one experiment: Interferon-inducible T-cell alpha chemoattractant (ITAC), CXCL11 (gene 6373)
In words: BSK_hDFCGF_ITAC: BioMAP Diversity Plus: hDFCGF Assay for Interferon-inducible T-cell alpha chemoattractant (ITAC) Biomarker Activity (AID 2284251). The note with it: primary human foreskin fibroblasts. The method in brief: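 ELISA readout of I-TAC after 24 h chemical exposure; human dermal foreskin fibroblast primary cells. Positive-direction fitting vs DMSO baseline. Parallel SRB total-protein staining (0.1% SRB after 10% TCA fixation, 560 nm) flags cytotoxicity.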
Consider `OCCCCO`, for which the outcome was inactive.
Same read-out and setting: next, `CCCCOC(=O)COC(=O)c1ccccc1C(=O)OCCCC`: “inactive”; `O=C(Cc1ccccc1)OCCc1ccccc1`: “inactive”.

Read-out in another experiment: Plasminogen activator inhibitor-1 (PAI1), SERPINE1 (gene 5054)
The experiment can be described thus: BSK_KF3CT_PAI1: BioMAP Diversity Plus: KF3CT Assay for Plasminogen activator inhibitor-1 (PAI1) Biomarker Activity (AID 2284252). Particulars: primary human keratinocytes with fibroblasts. The method in brief:
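ELISA read-out of PAI-1 taken 24 h after chemical treatment of a human skin primary co-culture of keratinocytes and foreskin fibroblasts. Increases over DMSO-treated wells defined activity.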
As for `OCCCCO`, the result was inactive.
In the case of `CCCCOC(=O)COC(=O)c1ccccc1C(=O)OCCCC`, the outcome was inactive.
On the same count and under the same terms, then `O=C(Cc1ccccc1)OCCc1ccccc1`, with “inactive”.

Read-out in another experiment: Interleukin-8 (IL8), CXCL8 (gene 3576)
The experiment can be described thus: BSK_KF3CT_IL8: BioMAP Diversity Plus: KF3CT Assay for Interleukin-8 (IL8) Biomarker Activity (AID 2284254). The note with it: primary human keratinocytes with fibroblasts. The procedure: BSK_KF3CT is a cell-based, multiplexed-readout assay that uses keratinocytes and foreskin fibroblasts, a human skin primary cell co-culture, with measurements taken at 24 hours after chemical dosing in a 96-well plate.BSK_KF3CT_IL8 is an assay component measured in the BSK_KF3CT assay. It measures IL-8 antibody related to regulation of gene expression using ELISA technology.Data from the assay component BSK_KF3CT_IL8 was analyzed at the endpoint, BSK_KF3CT_IL8, in the positive analysis fitting direction relative to DMSO as the negative control and baseline of activity. Using a type of binding reporter, gain or loss-of-signal activity can be used to understand protein changes. To generalize the intended target to other relatable targets, this assay endpoint is annotated to the 'cytokine' intended target family, where the subfamily is 'interleukins'.
The levels of cell surface (or secreted, indicated by the prefix "s") biomarker endpoints were measured by ELISA. Overt cytotoxicity to cells in confluent adherent cultures (all systems other than the BT system) was assessed by measuring total protein levels using sulforhodamine B (SRB) staining in parallel cultures at the time of biomarker measurements, indicated as SRB endpoints. For proliferation assays for adherent cell types, individual cell types are cultured at sub-confluence and relative cell numbers quantified by SRB staining at time points optimized for each system (48 h: 3C and CASM3C systems; 72 h: BT and HDF3CGF systems; 96 h: SAg system). SRB was performed by staining cells with 0.1% SRB after fixation with 10% TCA and reading wells at 560 nm.Viability and proliferation of PBMC (T cells) was quantified by Alamar Blue reduction for the SAg and BT systems. […] Then, Alamar Blue (20 uL/well) (Invitrogen, Cat DAL1100) was added for 6 h, and the plates were read with a fluorescence microplate reader at 546/580 nm (excitation/emission). […] Plates were read after 6 h.
For `OCCCCO`, the outcome was inactive.
The same measure, in the same setting: next, `CCCCOC(=O)COC(=O)c1ccccc1C(=O)OCCCC`: “inactive”.
The same measure, in the same setting: next, `O=C(Cc1ccccc1)OCCc1ccccc1`: “inactive”.

Read-out in the next experiment: Plasminogen activator inhibitor-1 (PAI1), SERPINE1 (gene 5054)
The experiment can be described thus: BSK_MyoF_PAI1: BioMAP Diversity Plus: MyoF Assay for Plasminogen activator inhibitor-1 (PAI1) Biomarker Activity (AID 2284256).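 As to outcome: PAI-1 protein level measured by ELISA in fibroblast cultures; PAI-1 read 24 h after compound addition.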 Particulars: primary human lung fibroblasts. The method in brief:
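ELISA read-out of PAI-1 from primary human lung fibroblast cultures 24 h after dosing; gain-of-signal fit versus DMSO control.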
For `Cc1ccc2nc3sc(=O)sc3nc2c1`, the result was inactive.
On to `CCN(CC)C(=O)C(Cl)=C(C)OP(=O)(OC)OC`, for which the outcome was inactive.
Take `Oc1ccc(Cc2ccc(O)cc2)cc1`: the outcome was inactive.
For the molecule `[Cl][Sn]([c]1ccccc1)([c]1ccccc1)[c]1ccccc1`, the AC50 is 0.169 µM (active).
For the molecule `Cc1ccc(OP(=O)(Oc2ccc(C)cc2C)Oc2ccc(C)cc2C)c(C)c1`, the outcome was inactive.
Same read-out and setting: next, `C#CCOC(=O)/C=C(C)/C=C/CC(C)CCCC(C)C` (centres undefined): “inactive”.
On the same count and under the same terms, then `CC(C)=CC1C(C(=O)OCc2cccc(Oc3ccccc3)c2)C1(C)C` (centres undefined), with “inactive”.
As to `Cc1ccccc1OP(=O)(Oc1ccccc1)Oc1ccccc1`, the AC50 is 13.5 µM (active).
Turning to `CCOP(=O)(OCC)OC(=CCl)c1ccc(Cl)cc1Cl`, the outcome was inactive.
For `O=C1C=CC(=O)c2ccccc21`, the AC50 was 4.23 µM (active).
The same measure, in the same setting: then `CC(C)N(C(=O)CCl)c1ccccc1`, with 3.09 µM (active).

Read-out in the next experiment: Interleukin-8 (IL8), CXCL8 (gene 3576)
In words: BSK_MyoF_IL8: BioMAP Diversity Plus: MyoF Assay for Interleukin-8 (IL8) Biomarker Activity (AID 2284261). Particulars: primary human lung fibroblasts. The method in brief: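 ELISA read-out of IL-8 from primary human lung fibroblasts, 24 h post-dose; positive-direction curve fitting relative to DMSO vehicle baseline.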
As to `Cc1ccc2nc3sc(=O)sc3nc2c1`, the concentration at half-maximal activity (AC50) was 3.31 µM (active).
For the molecule `CCN(CC)C(=O)C(Cl)=C(C)OP(=O)(OC)OC`, the outcome was inactive.
As for `Oc1ccc(Cc2ccc(O)cc2)cc1`, the result was inactive.
Consider `Cc1cc(C(C)(C)c2ccc(O)c(C)c2)ccc1O`, for which the result was inactive.
Regarding `[Cl][Sn]([c]1ccccc1)([c]1ccccc1)[c]1ccccc1`, the result was inactive.
Same read-out and setting: then `Cc1cccc(OP(=O)(Oc2cccc(C)c2)Oc2cccc(C)c2)c1`, with “inactive”.
With `c1ccc(-c2cccc(-c3ccccc3)c2)cc1`, the AC50 is 20 µM (active).
On to `Oc1c(Br)cc(Br)cc1Br`, for which the concentration at half-maximal activity (AC50) was 13.9 µM (active).
For `Cc1ccc(OP(=O)(Oc2ccc(C)cc2C)Oc2ccc(C)cc2C)c(C)c1`, the result was inactive.
As to `N#CCCC(Br)(C#N)CBr` (centres undefined), the outcome was inactive.
On the same count and under the same terms, then `COCC(=O)N(c1c(C)cccc1C)[C@H](C)C(=O)OC`, with “inactive”.
On to `O=S(=O)(c1ccc(Cl)cc1)c1cc(Cl)c(Cl)cc1Cl`, for which the outcome was inactive.
`CC(C=O)Cc1ccc2c(c1)OCO2` (centres undefined): the outcome was inactive.
Consider `C#CCOC(=O)/C=C(C)/C=C/CC(C)CCCC(C)C` (centres undefined), for which the AC50 was 4.33 µM (active).
For the molecule `CC1(C)[C@H](C(=O)O[C@H](C#N)c2cccc(Oc3ccccc3)c2)[C@@H]1/C=C(\Cl)C(F)(F)F`, the outcome was inactive.
On to `CCOP(=O)(OCC)SCCSCC`, for which the outcome was inactive.
As for `CC(C)=CC1C(C(=O)OCc2cccc(Oc3ccccc3)c2)C1(C)C` (centres undefined), the outcome was inactive.
In the case of `Cc1ccccc1OP(=O)(Oc1ccccc1)Oc1ccccc1`, the concentration at half-maximal activity (AC50) was 0.731 µM (active).
As to `CCOP(=O)(OCC)OC(=CCl)c1ccc(Cl)cc1Cl`, the outcome was inactive.
Still for that read-out and setting: next, `O=C1C=CC(=O)c2ccccc21`: “inactive”.
`CC(C)N(C(=O)CCl)c1ccccc1`: the half-maximal activity concentration (AC50) is 20 µM (active).
On to `CC(C)(COCC1CO1)COCC1CO1` (centres undefined), for which the outcome was inactive.
For `C=CC(Cl)CCl` (centres undefined), the result was inactive.

Read-out in a further experiment: Decorin, DCN (gene 1634)
In words: BSK_MyoF_Decorin: BioMAP Diversity Plus: MyoF Assay for Decorin Biomarker Activity (AID 2284265). Particulars: primary human lung fibroblasts. The method in brief: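 Human lung fibroblasts in the MyoF system were exposed to compound for 24 h, after which decorin was quantified by ELISA. Activity was fitted in the positive direction relative to DMSO negative control.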
`Cc1ccc2nc3sc(=O)sc3nc2c1`: the half-maximal activity concentration (AC50) was 5 µM (active).
As to `CCN(CC)C(=O)C(Cl)=C(C)OP(=O)(OC)OC`, the outcome was inactive.
On the same count and under the same terms, then `Oc1ccc(Cc2ccc(O)cc2)cc1`, with “inactive”; and `Cc1cc(C(C)(C)c2ccc(O)c(C)c2)ccc1O`, with “inactive”.
In the case of `[Cl][Sn]([c]1ccccc1)([c]1ccccc1)[c]1ccccc1`, the AC50 is 0.167 µM (active).
As to `Cc1cccc(OP(=O)(Oc2cccc(C)c2)Oc2cccc(C)c2)c1`, the outcome was inactive.
In the case of `c1ccc(-c2cccc(-c3ccccc3)c2)cc1`, the outcome was inactive.
`Oc1c(Br)cc(Br)cc1Br`: the result was inactive.
On the same count and under the same terms, then `Cc1ccc(OP(=O)(Oc2ccc(C)cc2C)Oc2ccc(C)cc2C)c(C)c1`, with “inactive”.
For `N#CCCC(Br)(C#N)CBr` (centres undefined), the result was inactive.
On to `COCC(=O)N(c1c(C)cccc1C)[C@H](C)C(=O)OC`, for which the outcome was inactive.
On to `O=S(=O)(c1ccc(Cl)cc1)c1cc(Cl)c(Cl)cc1Cl`, for which the result was inactive.
With `CC(C=O)Cc1ccc2c(c1)OCO2` (centres undefined), the result was inactive.
In the case of `C#CCOC(=O)/C=C(C)/C=C/CC(C)CCCC(C)C` (centres undefined), the result was inactive.
Still for that read-out and setting: next, `CC1(C)[C@H](C(=O)O[C@H](C#N)c2cccc(Oc3ccccc3)c2)[C@@H]1/C=C(\Cl)C(F)(F)F`: “inactive”; `CCOP(=O)(OCC)SCCSCC`: “inactive”.
Still for that read-out and setting: next, `CC(C)=CC1C(C(=O)OCc2cccc(Oc3ccccc3)c2)C1(C)C` (centres undefined): “inactive”.
In the case of `Cc1ccccc1OP(=O)(Oc1ccccc1)Oc1ccccc1`, the AC50 is 2.3 µM (active).
In the case of `CCOP(=O)(OCC)OC(=CCl)c1ccc(Cl)cc1Cl`, the AC50 is 20 µM (active).
The same measure, in the same setting: then `O=C1C=CC(=O)c2ccccc21`, with 1.33 µM (active); and `CC(C)N(C(=O)CCl)c1ccccc1`, with 6 µM (active).
Consider `CC(C)(COCC1CO1)COCC1CO1` (centres undefined), for which the result was inactive.
On the same count and under the same terms, next, `C=CC(Cl)CCl` (centres undefined): “inactive”.

Read-out in another experiment: not listed separately
The experiment can be described thus: BSK_MyoF_SRB: Viability Assessment in the BioMAP Diversity Plus: MyoF Assay (AID 2284267).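 Also: total protein by SRB absorbance in parallel cultures as cytotoxicity measure.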 The note with it: primary human lung fibroblasts. The method in brief: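 Read-out is SRB absorbance at 560 nm, reflecting total protein in parallel lung fibroblast cultures harvested 24 h after compound addition. Cells were TCA-fixed (10%) and stained with 0.1% SRB; activity is referenced to DMSO.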
For the molecule `Cc1ccc2nc3sc(=O)sc3nc2c1`, the outcome was inactive.
Same read-out and setting: next, `CCN(CC)C(=O)C(Cl)=C(C)OP(=O)(OC)OC`: “inactive”; `Oc1ccc(Cc2ccc(O)cc2)cc1`: “inactive”.
Turning to `Cc1cc(C(C)(C)c2ccc(O)c(C)c2)ccc1O`, the half-maximal activity concentration (AC50) is 13.7 µM (active).
Same read-out and setting: then `[Cl][Sn]([c]1ccccc1)([c]1ccccc1)[c]1ccccc1`, with 1.36 µM (active).
In the case of `Cc1cccc(OP(=O)(Oc2cccc(C)c2)Oc2cccc(C)c2)c1`, the result was inactive.
In the case of `c1ccc(-c2cccc(-c3ccccc3)c2)cc1`, the concentration at half-maximal activity (AC50) is 22.5 µM (active).
In the case of `Oc1c(Br)cc(Br)cc1Br`, the result was inactive.
Regarding `Cc1ccc(OP(=O)(Oc2ccc(C)cc2C)Oc2ccc(C)cc2C)c(C)c1`, the result was inactive.
For the molecule `N#CCCC(Br)(C#N)CBr` (centres undefined), the concentration at half-maximal activity (AC50) was 14.1 µM (active).
Take `COCC(=O)N(c1c(C)cccc1C)[C@H](C)C(=O)OC`: the result was inactive.
The same measure, in the same setting: then `O=S(=O)(c1ccc(Cl)cc1)c1cc(Cl)c(Cl)cc1Cl`, with “inactive”.
Still for that read-out and setting: next, `CC(C=O)Cc1ccc2c(c1)OCO2` (centres undefined): “inactive”.
The same measure, in the same setting: then `C#CCOC(=O)/C=C(C)/C=C/CC(C)CCCC(C)C` (centres undefined), with “inactive”.
`CC1(C)[C@H](C(=O)O[C@H](C#N)c2cccc(Oc3ccccc3)c2)[C@@H]1/C=C(\Cl)C(F)(F)F`: the outcome was inactive.
For the molecule `CCOP(=O)(OCC)SCCSCC`, the result was inactive.
Same read-out and setting: then `CC(C)=CC1C(C(=O)OCc2cccc(Oc3ccccc3)c2)C1(C)C` (centres undefined), with “inactive”.
Regarding `Cc1ccccc1OP(=O)(Oc1ccccc1)Oc1ccccc1`, the AC50 was 20 µM (active).
The same measure, in the same setting: then `CCOP(=O)(OCC)OC(=CCl)c1ccc(Cl)cc1Cl`, with 30.4 µM (active); and `O=C1C=CC(=O)c2ccccc21`, with 4.69 µM (active).
In the case of `CC(C)N(C(=O)CCl)c1ccccc1`, the concentration at half-maximal activity (AC50) is 3.67 µM (active).
With `CC(C)(COCC1CO1)COCC1CO1` (centres undefined), the result was inactive.
`C=CC(Cl)CCl` (centres undefined): the concentration at half-maximal activity (AC50) is 9.58 µM (active).

For orientation: AC50 means the concentration at which the activity in the assay is half-maximal.
